Measured values from ChEMBL document CHEMBL3988442, “University of Dundee, Small-Polar-MMV Screening Library” (2021).
Out of some 48,000 compounds screened, about 13,000 (27%) showed an effect of 50% or more. The list shows a part of the results.

System: Wolbachia pipientis
Test: Anti-Wolbachia Cell-Based Screen
Type: functional
Set-up: scale not given: in the data most compounds retested in dose-response had high values
Conditions: 5 µM

Row | SMILES | Percent Effect [%]
1 | O=C(NCCn1nc2ccccn2c1=O)c1cc[nH]n1 | 8.097
2 | CCOC(=O)C1CCN(C(=O)c2cnn(-c3ccc(C)cc3)c2N)CC1 | 105.1
3 | CS(=O)(=O)Cc1nc(CN2CCCc3sccc3C2)cs1 | 11.89
4 | CC(C)OCCCNC(=O)C1CCC(=O)N(C2CCCC2)C1 (stereo unspecified) | 25.57
5 | COCCN1C(=O)CC[C@@H]2[C@@H]1CCN2S(=O)(=O)C1CC1 | 90.99
6 | COc1ccnc(CN2CC(=O)N(c3ccc(C)cc3)CC2C)c1OC (stereo unspecified) | -8.096
7 | CCN1CCOC(CNCc2cnc(C(C)(C)C)s2)C1 (stereo unspecified) | 96.59
8 | Cc1oc(C)c(C(=O)N2CCCN(Cc3cscn3)CC2)c1C | 2.495
9 | CCOc1ccc(OCC)c(NCc2cc(C)on2)c1 | -0.4612
10 | CN(Cc1nnc(C2CC2)n1C)C1CCN(CCS(C)(=O)=O)C1 (stereo unspecified) | -20.16
11 | O=C(OC1CCC1)c1ncccc1C(F)(F)F | -15.91
12 | COc1cccc(OCC2CCCN(C(=O)c3ncc(F)cc3F)C2)c1 (stereo unspecified) | -61.26
13 | CC(NC(=O)c1ccc(=O)n(C)c1)c1ccc(OCC2CC2)c(F)c1 (stereo unspecified) | 7.042
14 | COc1ccc(CN2CCO[C@H]3[C@H](OCc4ccncc4)CC[C@@H]32)cc1.O=C(O)C(F)(F)F.O=C(O)C(F)(F)F | 132.4
15 | O=C(CCNC(=O)NC1CC1)NCc1ccccc1 | 4.625
16 | CC(C)(C)CN[C@@H]1CO[C@H](CNC(=O)C2CCCC2)[C@H]1O | -14.33
17 | Cc1ccc(N2CC[C@H](OCC3CC3)[C@@H]2Cc2cnn(C)c2)nn1 | 1.399
18 | CN1CC(=O)N(c2cnn(C)c2)CC12CCN(Cc1nccn1C)C2.O=C(O)C(F)(F)F.O=C(O)C(F)(F)F (stereo unspecified) | -9.756
19 | COCCNc1nnc(-c2ccc(C)nc2)s1 | 135.2
20 | CCCN1CCCN(CCCOc2cccc(C#N)c2)CC1 | 7.264
21 | CC(=O)NCC(=O)N1C[C@H](OCc2cccnc2)[C@H]2COC[C@H]21 | -9.929
22 | O=C(CCCc1cn[nH]c1)N1CCOCC(O)C1 (stereo unspecified) | -4.397
23 | CSc1ccc(NC(=O)NCc2nncn2C2CC2)cc1F | 6.164
24 | NC(=O)CN1CCC(NC(=O)Nc2nccs2)CC1 | 9.96

Row | SMILES | Percent Effect [%]
25 | Cc1c[nH]c(CN(C)C(=O)C2CC(=O)N(Cc3ccncc3)C2)n1 (stereo unspecified) | -14.3
26 | COc1ccc(C(=O)N(C)Cc2nnc3ccccn23)c(OC)c1 | -6.181
27 | CC(C)c1ncc2c(n1)CN(CC(=O)Nc1ccncc1)CC2 | 121.8
28 | CN1CCC(Oc2ccc(NC(=O)c3ccccc3Br)cc2)CC1 | -1.249
29 | Cc1cnn(CCC(=O)N2CCOC(c3nc(C(C)(C)C)n[nH]3)C2)c1 (stereo unspecified) | 0.508
30 | C[C@@H](CO)Nc1nccc(-c2cnc3sc(Cl)cn3c2=O)n1 | 101.5
31 | Cl.OC(CNCc1ccccc1C(F)(F)F)c1ccccc1 (stereo unspecified) | -21.52
32 | COc1ccc(C(=O)NCc2ccon2)cc1F | -47.25
33 | Cc1nnsc1C(=O)N1CCCC(n2nnc3cc(F)ccc32)C1 (stereo unspecified) | 86.87
34 | COCc1ccccc1NC(=O)NCc1ccc(OCC2CC2)nc1 | 7.542
35 | CCOc1ccnc(N2CCCN(c3nc(C4CC4)ns3)CC2)n1 | -0.1352
36 | CC(=O)N1CCN(Cc2cccs2)CC2(CC(=O)N(C)C2)C1.O=C(O)C(F)(F)F (stereo unspecified) | 101.6
37 | Cc1ccc(CNC(=O)c2c[nH]nc2NC(=O)C2CCC2)cc1 | 4.147
38 | CCOCC(=O)NCCc1nc(C)cc(C(F)(F)F)n1 | 110.5
39 | CCC(NCc1cccc(Cl)c1)c1ccccc1OCC(=O)NC (stereo unspecified) | -3.101
40 | CS(=O)(=O)NC[C@]12COC[C@H]1CN(C(=O)CC1CCCC1)C2 | 102.4
41 | CCC[C@H]1CN(C(=O)c2cc(-c3cccs3)n(C)n2)C[C@@H]1N | 106.1
42 | CCc1nc(C2CCCN2CC(=O)Nc2c(C)nn(C)c2C)no1 (stereo unspecified) | -9.932
43 | CCNC(=O)N(Cc1cccc(OC)c1)C1CCC(O)CC1 (stereo unspecified) | -8.682
44 | Cc1ncsc1CCC(=O)NC1CCN(Cc2cccs2)CC1 | 5.127
45 | Cc1nc(C)c(CC(=O)N2CCC(c3ccn4nccc4n3)CC2)s1 | 148.4
46 | CC(C)n1cc(C(=O)NC2CCS(=O)(=O)C2)c2ccccc2c1=O (stereo unspecified) | 104.9
47 | OCCN1CCC(CNCCOCC(F)(F)F)CC1 | 0.8425
48 | O=C(c1cnccn1)N1CCC2(CCCN(Cc3ccoc3)C2)C1 (stereo unspecified) | 7.611

Row | SMILES | Percent Effect [%]
49 | Cc1csc(NC(=O)[C@@H]2C[C@H]3[C@H](CCN3S(C)(=O)=O)O2)n1 | 118.9
50 | Cc1ccccc1NC1CCN(C(=O)CCc2ccco2)CC1 | 99.83
51 | O=c1oc(-c2ccccc2)nn1CN1CCC(N2CCCCC2)CC1 | -11.85
52 | CCCNC(=O)c1nc2c(o1)CN(C(C)=O)C2 | 21.64
53 | Cc1nn(C)c(Cl)c1C1CCCN1C(=O)c1cnc[nH]1 (stereo unspecified) | 106.1
54 | CC(C)N(C)S(=O)(=O)N1CCN(Cc2ccco2)CC1 | -10.02
55 | CCc1cnc(CN(C)C(=O)NC2CCN(C)C2=O)s1 (stereo unspecified) | 1.007
56 | CCCS(=O)(=O)NC(=O)c1ccc(-n2nc(C)cc2C)cc1 | -12.15
57 | O=C(CC1CN(Cc2ccccc2)CCO1)Nc1ccccc1F (stereo unspecified) | -6.692
58 | Cc1nc(CN2C(=O)COC3(CCN(C(N)=O)CC3)C2C)cs1 (stereo unspecified) | 117.7
59 | COCCN(C)CC1CCCN1S(=O)(=O)c1cc(C)oc1C (stereo unspecified) | 0.4223
60 | CCOC(C(=O)N1CCn2c(CC)nnc2C1)c1ccccc1 (stereo unspecified) | 26.72
61 | COCCC(=O)N1CCC2(CN(Cc3cccc(Cl)c3)C2)C1 | 20.7
62 | Cc1cccc(CN2C(=O)CC[C@@H]3[C@H]2CCN3Cc2ccc(F)cc2)n1.O=C(O)C(F)(F)F.O=C(O)C(F)(F)F | -9.661
63 | O=C(NCCN1CCOCC1)c1n[nH]c(=O)c2ccccc12 | 6.871
64 | CS(=O)(=O)N1C[C@@H]2OCC(=O)N(CC3CCC3)[C@@H]2C1 | -1.197
65 | Cc1nccn1CCC1CCCCN1Cc1ccncc1 (stereo unspecified) | 6.487
66 | O=C(c1ccnnc1)N1CCCn2nnc(COCC3CC3)c2C1 | -17.91
67 | CO[C@H]1CC[C@H]2[C@H]1OCCN2C(=O)c1nn(C)c2ccccc12 | 119
68 | CC(C)CN1CCc2[nH]nc(C(=O)N3CCCC3)c2C1.O=C(O)C(F)(F)F | 26.25
69 | CSc1[nH]c(=O)c(C(=O)N2CCCC2c2cccs2)cc1C#N (stereo unspecified) | 109.4
70 | CCN(CC)Cc1ccc(C(=O)NC2CCc3cc(Br)ccc32)o1 (stereo unspecified) | -2.859
71 | O=C(O)C(F)(F)F.O=C(c1ccco1)N1CCCC2(CN(Cc3ccsc3)CCO2)C1 (stereo unspecified) | 0.02281
72 | O=C(Cc1ccc2c(c1)OCO2)N1CCN(c2ccncc2)CC1 | -22.19

Row | SMILES | Percent Effect [%]
73 | CSCc1cc(F)ccc1CNCc1cccnc1 | 101.5
74 | CC(C)N1CCCC(C(=O)N2CCN(c3nsc4ccccc34)CC2)C1 (stereo unspecified) | 104.9
75 | Cc1noc(CCCNC(=O)C2CSCN2C(=O)C(C)(C)C)n1 (stereo unspecified) | -2.864
76 | CC(CO)Nc1ccc(-c2nc(Cc3ccc(F)cc3)no2)cn1 (stereo unspecified) | -69.59
77 | CSc1nc2ncc3c(=O)n(C)ccc3n2n1 | 108.2
78 | CCOCc1ccc(CNC2=NCCCN2)cc1.I | 0.3337
79 | O=C(NC1CCC1)[C@@H]1CCO[C@@H]2CCN(C3CCCC3)C[C@H]21.O=C(O)C(F)(F)F | -6.007
80 | COc1ccccc1CC1CCCN1C(=O)c1cn[nH]c1C (stereo unspecified) | 6.47
81 | Cc1ccc2[nH]c(=O)c(CNCCCN3CCOCC3)cc2c1 | 96.42
82 | COc1ccc(CCNC2CCCN(c3ccc(C)nn3)C2)cc1 (stereo unspecified) | -3.788
83 | CC(C)C(=O)N1CCC([C@@H]2C[C@H](C(F)F)n3ncnc3N2)CC1 | 105.2
84 | Cc1ccc(CNC(=O)N2CCN(C(C)c3cccnc3)CC2)cn1 (stereo unspecified) | -10.7
85 | CC(C)c1noc(CCC(=O)N2CCN(C)CC2c2ccccc2)n1 (stereo unspecified) | 2.762
86 | CCNC(=O)CCN1CCC(c2cc(N3CCOCC3)nc(C)n2)CC1 | 2.574
87 | O=C(CNC(=O)c1ccoc1)NCCOc1ccc2c(c1)CCC2 | 14.09
88 | CSc1nccc(NCC2CNCCOC2)n1 (stereo unspecified) | 0.1221
89 | CCNc1cc2c(nn1)CCN(C(=O)c1ccc(-n3cccn3)nc1)C2 | 97.41
90 | O=C(NCCn1cccc1)C1CCCN(C2CCCC2)C1 (stereo unspecified) | -8.525
91 | COc1ccc(F)cc1C(=O)N(C)[C@@H]1CC[C@@H](O)[C@@H]1O | 132.3
92 | CCC(C(=O)NCc1cccnc1)N(c1cccc(C)c1)S(C)(=O)=O (stereo unspecified) | -6.23
93 | NC(=O)Cn1cc(NC(=O)NCC2CCN(c3ccccc3)C2)cn1 (stereo unspecified) | 6.849
94 | Cc1ccc(C(=O)N2C[C@H](OCc3cccnc3)[C@H]3COC[C@H]32)cn1 | 93.92
95 | CN(Cc1cn2c(n1)CN(C(=O)C1CCCO1)CC2)Cc1ccco1 (stereo unspecified) | 5.5
96 | CCS(=O)(=O)N1CCO[C@H]2[C@H](OCC3CCCC3)CC[C@@H]21 | -19.91
